Bioassay records deposited in PubChem by National Center for Advancing Translational Sciences (NCATS).
KB-V1 cytotox – kills drug-selected multidrug resistant KB-V1 cells. KB-V1 MDR cells viability, CellTiter-Glo, 72 h. Potency, µM (titrated, usually from 46.1 µM), hits mostly cytotoxic. 3.4% of 400,000 active. AID 1347076; further: on the % scale 0 is the no-effect control and ±100 the full control effect; nearly all actives have a fitted effect of over 60% in size
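Compound-treated KB-V1 multidrug-resistant cells, 72 h, 37 degrees C; viability by CellTiter-Glo. Fitted qHTS curves give the values.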
MCF10A rerep – DNA re-replication induction in MCF 10a cells | MCF 10A DNA re-replication, Hoechst nuclear intensity, 48 h | Potency, µM (top dose mostly 46.1 µM), without a hit: top-dose activity, positive = re-replication, actives largely listed as activators | 2.9% of 350,000 active | AID 624296; further: % of control where 0% means no effect; nearly all actives have a fitted effect of over 50% in size
PINK1 modulator – PINK1 expression modulation | PINK1 immunofluorescence, high-content cytometry, 24 h | Potency, µM (titrated, usually from 76.6 µM), inactives show top-dose activation (PINK1 increase), actives largely listed as activators | 0.2% of 410,000 active | AID 624263; active means well fitted activation curve with a large enough effect; inconclusive means small, poorly fitted or top-dose-only effect; cell line not stated here; further: % of control where 0% means no effect; nearly all actives have a fitted effect of over 65% in size
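PINK1 protein level read as immunofluorescence by microplate cytometer in a fixed, stained stable cell line after 24 h exposure to five compound concentrations, with CCCP as control.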
KB-3-1 cytotox – KB-3-1 parental cell cytotoxicity. Potency, µM (titrated, usually from 46.1 µM), actives largely listed as cytotoxic. KB-3-1 viability, CellTiter-Glo ATP luminescence, 72 h. 1.4% of 400,000 active; further: on the % scale 0 is the no-effect control and ±100 the full control effect; nearly all actives have a fitted effect of over 60% in size
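Here the drug-naive KB-3-1 line serves as comparator for MDR sub-line selectivity; cells received compound titrations, 72 h at 37 °C, then CellTiter-Glo readout.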
SW480 rereplic – inducers of DNA re-replication in SW480 colon cancer cells. AID 624297. Potency, µM (doses to about 46.1 µM), for inactives: top-dose re-replication activation, most hits filed as activators. 1.8% of 340,000 active. SW480 DNA re-replication, Hoechst DNA content imaging, 48 h; further: % of control where 0% means no effect; nearly all actives have a fitted effect of over 55% in size
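Compounds, transferred as 23 nL by pin tool, were incubated with cells for 48 hr; DNA content per nucleus was then quantified by Hoechst staining and fluorescence plate imaging.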
* marks the source's active call; other numbers are inactive results; i = inactive; ? = inconclusive; . = no result given; [ ] = remark or other dose. A selection: hits, their analogues and other compounds. The true share with any hit is near 6.7%. Unless noted, the call rests on the fitted dose curve; in most records, active means well fitted curve in the direction sought with a large enough effect; inconclusive means small, poorly fitted or top-dose-only effect, or another doubt; inactive means no such curve, though single readings can be large; an effect the other way counts as inactive or inconclusive. Potency means the concentration at half of the fitted maximal effect.

SMILES	KB-V1 cytotox	MCF10A rerep	PINK1 modulator	KB-3-1 cytotox	SW480 rereplic
COc1ccc(N2CCN(C(=O)C(C)n3nc(C)c4sc5ccccc5c4c3=O)CC2)cc1 (configuration not stated)	.	.	0%	.	.
Nc1cccc2nsnc12	i	?	-2%	i	-31%
Cc1ccc(S(=O)(=O)N2CCN(c3ccc(C(=O)N4CCOCC4)cc3[N+](=O)[O-])CC2)cc1	2.9µM*	?	11%	i	-6%
COc1ccc(Cc2nnc(NC(=O)c3ccc(OC)c(OC)c3)s2)cc1	i	3.7µM*	3%	?	?
CCCCOc1ccc(Nc2cc(Cl)ccc2C(=O)O)cn1	i	16µM*	2%	i	7%
CCCN(CC(=O)Nc1cc(Cl)cc(Cl)c1)CC(=O)Nc1ccc(F)c(F)c1F	23µM*	?	?	i	?
O=C(CN1CCN(c2nc(-c3ccc(Cl)cc3)cs2)CC1)NCc1ccco1	i	9.2µM*	21%[38.3 µM]	i	11%
CC1CCN(C(=O)CSc2ccc(-c3ccc(F)cc3)nn2)CC1	16µM*	20%	1%	?	-2%
Cc1ccc(S(=O)(=O)C(C#N)c2nc3ccccc3nc2N2CC(C)OC(C)C2)cc1C (configuration not stated)	i	15µM*	?	i	?
O=C(COc1ccc2ccccc2c1Br)N1CCN(c2ccccn2)CC1	23µM*	97%	-4%[38.3 µM]	?	?
O=C1NC(Cc2c[nH]c3ccccc23)C(=O)N1Cc1ccccc1 (configuration not stated)	i	-13%	1%	i	-1%
O=C(C[n+]1ccccc1)N/N=C/c1cc(Br)cc(Br)c1O	i	?	-1%	i	?
Cc1ccc(NC(=O)c2cc(N3C(=O)C=CC3=O)ccc2N2CCOCC2)cc1Cl	i	16µM*	5%	i	?
OC(CN1CCN(C(c2ccccc2)c2ccccc2)CC1)c1ccc(Br)cc1 (configuration not stated)	i	9%	?	i	-1%
Cc1ccc(NC(=O)[C@H](NC(=O)[C@@H]2Cc3ccccc3CN2)c2ccccc2)cc1C	i	26µM*	?	i	-3%
Cc1ccc(C(=O)Nc2nc(C(N)Cc3ccc(C(F)(F)F)cc3)cs2)cc1 (configuration not stated)	i	.	2%	i	.
COc1ccc(NC(=O)C(C)(C)Oc2ccc(Cl)cc2)cn1	15µM*	1%	0%	i	-2%
COc1ccc(-c2nc(-c3ccc4c(c3)OCO4)[nH]c2-c2ccc(OC)cc2)cc1	21µM*	?	?	i	?
O=C(/C=C/c1ccc(Cl)cc1Cl)N(Cc1ccc(Cl)cc1)C1CCS(=O)(=O)C1 (configuration not stated)	5.8µM*	?	-1%	?	0%
CCC(C)NC(=O)C1CCN(S(=O)(=O)c2cc([N+](=O)[O-])ccc2Cl)CC1 (configuration not stated)	i	16%	-2%	i	-18%
COc1cc(/C=N/NC(=O)c2cc(-c3cccc(OC(C)C)c3)nc3ccccc23)ccc1O	i	?	11%	?	?
CCN(CC)CCCCN1c2ccccc2Sc2ccccc21	?	26µM*	-3%	?	18µM*
COC(=O)c1ccc(NC(=O)CC2C(=O)N(c3cccc(OC)c3)C(=O)N2Cc2cccs2)cc1 (configuration not stated)	.	.	1%	.	.
CC(C)C[C@@H](CN)NC(=O)c1nc[nH]c1C(=O)N[C@@H](CC(C)C)C(=O)CNC[C@H](C)NC(=O)c1nc[nH]c1C(=O)N[C@@H](C)C(=O)O	i	3%	0%	i	-7%
COc1ccc(NC(=O)c2sc3nc(N4CCOCC4)c4c(c3c2N)CCCC4)cc1	i	.	6%	i	.
SMILES	KB-V1 cytotox	MCF10A rerep	PINK1 modulator	KB-3-1 cytotox	SW480 rereplic
COc1cccc(C(=O)c2sc(NC(C)C)nc2N)c1	?	5.8µM*	-1%	16µM*	?
COc1cc(S(=O)(=O)NCCCN2CCOCC2)ccc1Cl	i	5%	.	i	10%
COc1ccccc1N1CCN(C(=O)c2ccc3nc(-c4ccco4)c(-c4ccco4)nc3c2)CC1	23µM*	23µM*	-3%	?	?
CCN(CC)C(=O)c1sc2c(c1C)c(=O)n(-c1ccc(Cl)c(Cl)c1)c(=O)n2Cc1ccccc1C#N	i	.	3%	i	.
COc1cc(CCC(=O)Nc2ccc(S(=O)(=O)N3CCCC3)cc2)cc(OC)c1OC	i	12%	2%	i	-10%
Cc1ccc(NC(=S)NNC(=O)c2nnn(-c3ccccc3)c2C)cc1	21µM*	-75%	1%	i	71%
COc1ccc(CCN(C)C(=S)NC(=O)c2ccc(F)cc2Cl)cc1OC	15µM*	-6%	5%	i	-10%
N=c1ccn(Cc2c(Cl)cccc2Cl)cc1	i	?	0%	?	14%
CC1(C(=O)NS(=O)(=O)c2cccc(C#N)c2)CCN1C(=O)CCC1CCCC1 (configuration not stated)	i	.	0%	i	.
CSCC[C@H](NC(=O)N1CCn2c1nc1ccccc12)C(=O)NCc1ccc(C)cc1	i	2%	1%	i	-3%
CCCCCCCCC(c1nc2ccccc2[nH]1)N1CCN=C(c2ccccc2)C1=O (configuration not stated)	i	.	8%	i	.
O=C(Nc1ccc2c(c1)OCCO2)c1ccc(Br)c(S(=O)(=O)N2CCOCC2)c1	?	?	1%	i	1%
COC(=O)c1c(NC(=O)C(Cl)Cl)sc2c1C(C(=O)OC)CC2 (configuration not stated)	i	8.2µM*	1%	i	?
O=C(c1cc2c(=O)oc3ccccc3c2s1)N1CCN(c2cccc(Cl)c2)CC1	i	.	0%	i	.
Cc1ccc(-c2nnc(Nc3ccc(O)cc3)c3ccccc23)cc1S(=O)(=O)N1CCN(C)CC1	i	.	4%	i	.
N#Cc1cnn(-c2cc(Cl)ccc2Cl)c1N	i	.	1%	i	.
O=C(Nc1ccc(-c2nc3ccccc3o2)cc1)c1ccc(N2C(=O)C3C4C=CC(C4)C3C2=O)cc1 (configuration not stated)	4.1µM*	?	.	i	11%
COc1ccc(Oc2ncc3nc(-c4ccccc4)c(=O)n(Cc4cccs4)c3n2)cc1	.	.	1%	.	.
Cc1noc(C)c1CSc1ccc2ccccc2n1	21µM*	?	-8%[38.3 µM]	i	-12%
CCn1nc(C)c(C(=O)Nc2cc(Oc3cc(C)cc(C)c3)cc([N+](=O)[O-])c2)c1C	3.3µM*	23µM*	13%	18µM*	?
CC(=O)Nc1ccc(SCC(=O)c2cc(C)n(-c3ccccc3F)c2C)cc1	?	23µM*	8%	?	15%
CCCC(=O)Oc1ccc(C2NC(=O)c3ccccc3O2)cc1OC (configuration not stated)	?	-2%	0%	i	-4%
Oc1c(C(Nc2ccccn2)c2ccccc2)cc(Cl)c2cccnc12 (configuration not stated)	i	.	.	?	.
CC(NC(=O)c1cc(F)ccc1F)c1nnc2n1CCN(Cc1ccccc1O)CC2 (configuration not stated)	.	.	0%	.	.
